Data reported in PubChem BioAssay (Tox21).
Results filed as inconclusive are left out. Activity calls are given as the source filed them. Unless noted, calls come from the whole dose curve; as a rule, active = well fitted curve in the direction sought with a large enough effect in the repeat runs; inconclusive = weak or mixed curves; inactive = no such curve, though single readings can be large; an effect the other way counts as inactive or inconclusive.

How the values were obtained:
[1] = A CellTox Green Cytotoxicity Assay to monitor cytotoxicity in HEK293 cells - 32 hour (AID 1224881); note: nearly all actives have a fitted effect of over 40% in size; note: potency is the fitted concentration of half-maximal effect
Summary of the method: (§1)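 Seeding of HEK293 cells together with cytotoxicity dye preceded a 5 h incubation at 37 C/5% CO2. Test compounds in DMSO were then added and fluorescence monitored across 40 h.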

[2] = A CellTox Green Cytotoxicity Assay to monitor cytotoxicity in HepG2 cells - 0 hour (AID 1224882); note: nearly all actives have a fitted effect of over 35% in size
Summary of the method: (§2)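 Nonlytic assay: viable cells exclude the dye, so fluorescence scales with cell death. HepG2 at 600 cells/well, compounds added after 5 h, signal read across 40 h.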

[3] = A CellTox Green Cytotoxicity Assay to monitor cytotoxicity in HepG2 cells - 32 hour (AID 1224883); note: nearly all actives have a fitted effect of over 50% in size
Summary of the method: as §2

[4] = A CellTox Green Cytotoxicity Assay to monitor cytotoxicity in HEK293 cells - 8 hour (AID 1224884); note: nearly all actives have a fitted effect of over 35% in size
Summary of the method: as §1

[5] = qHTS RealTime-Glo MT Cell Viability Assay in HepG2 cells - 16 hour (AID 1224885); note: nearly all actives have a fitted effect of over 50% in size
Summary of the method: (§3)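 Compound treatment began 5 h after plating HepG2 cells (600/well) with NanoLuc luciferase and prosubstrate. Plates stayed at 37 C for 40 h; luminescence was captured at six time points, 0 h through 40 h.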

[6] = qHTS RealTime-Glo MT Cell Viability Assay in HEK293 cells - 24 hour (AID 1224886); note: nearly all actives have a fitted effect of over 50% in size; note: potency is the fitted concentration of half-maximal effect
Summary of the method: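 Quantitative high-throughput screen of the Tox21 10K library in HEK293: cells and RealTime-Glo reagents plated together, compound added at 5 h, luminescence monitored through 40 h at 37 C.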

[7] = qHTS RealTime-Glo MT Cell Viability Assay in HEK293 cells - 8 hour (AID 1224887); note: nearly all actives have a fitted effect of over 50% in size; note: potency is the fitted concentration of half-maximal effect
Summary of the method: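 Tox21 screen in HEK293 using RealTime-Glo MT chemistry, with cells and reagent co-dispensed. Luminescence proportional to viable cell number was captured at intervals during 40 h compound exposure at 37 C.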

[8] = qHTS RealTime-Glo MT Cell Viability Assay in HepG2 cells - 0 hour (AID 1224889); note: nearly all actives have a fitted effect of over 50% in size
Summary of the method: as §3

[9] = A CellTox Green Cytotoxicity Assay to monitor cytotoxicity in HepG2 cells - 8 hour (AID 1224890); note: nearly all actives have a fitted effect of over 45% in size
Summary of the method: as §2

[10] = qHTS assay to identify small molecule antagonists of the estrogen receptor alpha (ER-alpha) signaling pathway using the BG1 cell line in the presence of 0.1 nM 17-beta-estradiol - cell viability counter screen (AID 1259241); note: nearly all actives have a fitted effect of over 40% in size
Summary of the method: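 Cytotoxicity counter-screen: live-cell protease activity measured by fluorescence (30 min reagent step) in the same wells. Cells were VM7Luc4E2 with endogenous ER-alpha and ERE-driven luciferase, treated 22 hr at 37C alongside 0.1 nM 17beta-estradiol final.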

[11] = target: Androgen receptor (Homo sapiens) (UniProt P10275); test: qHTS assay to identify small molecule antagonists of the androgen receptor (AR) signaling pathway using the MDA cell line in the presence of 0.5 nM R1881 (AID 1259243); note: nearly all actives have a fitted effect of over 50% in size; note: potency is the fitted concentration of half-maximal effect
Summary of the method: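 We exposed MDA-kb2 cells to compounds under 0.5 nM R1881 stimulation for 16 hr at 37C and quantified MMTV-driven luciferase by luminescence.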

[12] = target: Estrogen receptor (Homo sapiens) (UniProt P03372); test: qHTS assay to identify small molecule antagonists of the estrogen receptor alpha (ER-alpha) signaling pathway using the BG1 cell line in the presence of 0.1 nM 17-beta-estradiol (AID 1259244); note: nearly all actives have a fitted effect of over 50% in size; note: potency is the fitted concentration of half-maximal effect
Summary of the method: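 VM7Luc4E2; 4xERE-luciferase; 0.1 nM E2 final; 22 h co-incubation, 37C; ONE-Glo luminescence after 30 min at room temperature.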

[13] = qHTS assay to identify small molecule HDAC inhibitors (AID 1259364); note: potency is the fitted concentration of half-maximal effect;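 note: wild-type HCT-116 cells with endogenous class I/II HDAC activity; nearly all actives have a fitted effect of over 45% in size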
Summary of the method: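 Relative class I and II HDAC activity is taken from the luminogenic signal in HCT-116 cells, with compound exposure 2 hr and reagent development 30 min at room temperature.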

[14] = qHTS assay to identify small molecule agonists of the sonic hedgehog signaling (Shh) pathway - cell viability counter screen (AID 1259366); note: nearly all actives have a fitted effect of over 50% in size; note: potency is the fitted concentration of half-maximal effect
Summary of the method: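 Cytotoxicity counter screen: CellTiter-Fluor reagent added after 23 h compound exposure, then 1 h at 37C and fluorescence read. Cells were 3T3 Gli1-Luc, seeded 2,000 per well and dosed 4 h post-plating.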

[15] = qHTS assay to identify small molecule antagonists of the sonic hedgehog signaling (Shh) pathway - cell viability counter screen (AID 1259367); note: nearly all actives have a fitted effect of over 55% in size; note: potency is the fitted concentration of half-maximal effect
Summary of the method: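 NIH/3T3-derived Gli1-Luc reporter cells (2,000 per well) rested 4 hr at 37 C, then received DMSO compounds plus conditioned medium. After 23 hr of treatment, CellTiter-Fluor was added for 1 hr at 37C and fluorescence read.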

[16] = qHTS assay to identify small molecule agonists of the sonic hedgehog signaling (Shh) pathway (AID 1259368; calls by dose curve;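 note: NIH/3T3-derived 3T3Gli1-Luc cells carrying a stable Gli1-driven firefly luciferase reporter; series mostly up to about 92 µM; nearly all actives have a fitted effect of over 15% in size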)
Summary of the method: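 Mouse fibroblast (NIH/3T3) reporter cells with stably integrated Gli1-Luc were treated 24 hr with compound; firefly luciferase luminescence served as the read-out.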

[17] = qHTS assay to identify small molecule antagonists of the androgen receptor (AR) signaling pathway using the MDA cell line in the presence of 0.5 nM R1881 - cell viability counter screen (AID 1259242); note: nearly all actives have a fitted effect of over 45% in size
Summary of the method: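 R1881 at 0.5 nM final stimulated MDA-kb2 cells during 16 hr compound treatment at 37C. Cytotoxicity read: CellTiter-Fluor fluorescence after 30 min.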

[18] = qHTS assay to identify small molecule phospholipidosis (PLD) inducers (AID 1259344; active = well fitted curve in the direction sought with a large enough effect; an effect the other way counts as inactive or inconclusive)
Summary of the method: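 HepG2 cells on collagen I, attached 4 h at 37 C, were co-treated with compound and LipidTOX Red dye for 24 h at 37 C, then fixed with paraformaldehyde plus Hoechst 33342 and imaged by high-content microscopy for phospholipid accumulation.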

[19] = A CellTox Green Cytotoxicity Assay to monitor cytotoxicity in HEK293 cells - 16 hour (AID 1224888); note: nearly all actives have a fitted effect of over 35% in size
Summary of the method: as §1

[20] = qHTS assay to identify small molecule HDAC inhibitors - cell viability counter screen (AID 1259365)
Summary of the method: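 CellTiter-Glo luminescence (30 min, room temperature) reported viability after a 2 h compound exposure at 37 C. Cells: wild-type HCT-116, 1,500 per well, seeded the night before.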

Measured: Potency

Chain of Androgen receptor (Homo sapiens) (P10275 whole entry, looked up): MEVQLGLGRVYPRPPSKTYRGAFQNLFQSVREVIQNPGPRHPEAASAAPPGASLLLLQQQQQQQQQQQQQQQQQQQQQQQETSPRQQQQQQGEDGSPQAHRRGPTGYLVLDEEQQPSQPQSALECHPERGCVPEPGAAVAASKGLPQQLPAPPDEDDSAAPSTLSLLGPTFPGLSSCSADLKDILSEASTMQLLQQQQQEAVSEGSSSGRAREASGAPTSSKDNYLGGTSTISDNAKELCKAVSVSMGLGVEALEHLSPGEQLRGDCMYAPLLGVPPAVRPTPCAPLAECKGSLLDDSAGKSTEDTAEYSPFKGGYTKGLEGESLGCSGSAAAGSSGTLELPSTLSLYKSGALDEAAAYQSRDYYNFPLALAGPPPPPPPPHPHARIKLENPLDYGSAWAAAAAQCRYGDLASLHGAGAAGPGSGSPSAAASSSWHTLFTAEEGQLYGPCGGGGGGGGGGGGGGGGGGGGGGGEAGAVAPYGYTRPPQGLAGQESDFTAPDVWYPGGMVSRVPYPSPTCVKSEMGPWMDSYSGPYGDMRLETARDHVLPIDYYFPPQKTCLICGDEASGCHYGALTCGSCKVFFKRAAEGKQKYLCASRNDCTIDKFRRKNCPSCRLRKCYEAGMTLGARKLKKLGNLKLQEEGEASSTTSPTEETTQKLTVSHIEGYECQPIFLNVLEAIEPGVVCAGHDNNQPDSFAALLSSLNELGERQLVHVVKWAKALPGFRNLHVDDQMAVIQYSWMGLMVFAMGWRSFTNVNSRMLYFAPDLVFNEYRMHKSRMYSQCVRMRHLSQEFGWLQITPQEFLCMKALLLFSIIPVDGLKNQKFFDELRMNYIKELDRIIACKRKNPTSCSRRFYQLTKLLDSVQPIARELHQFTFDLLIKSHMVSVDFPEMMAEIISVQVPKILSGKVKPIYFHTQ
Chain of Estrogen receptor (Homo sapiens) (P03372 whole entry, looked up): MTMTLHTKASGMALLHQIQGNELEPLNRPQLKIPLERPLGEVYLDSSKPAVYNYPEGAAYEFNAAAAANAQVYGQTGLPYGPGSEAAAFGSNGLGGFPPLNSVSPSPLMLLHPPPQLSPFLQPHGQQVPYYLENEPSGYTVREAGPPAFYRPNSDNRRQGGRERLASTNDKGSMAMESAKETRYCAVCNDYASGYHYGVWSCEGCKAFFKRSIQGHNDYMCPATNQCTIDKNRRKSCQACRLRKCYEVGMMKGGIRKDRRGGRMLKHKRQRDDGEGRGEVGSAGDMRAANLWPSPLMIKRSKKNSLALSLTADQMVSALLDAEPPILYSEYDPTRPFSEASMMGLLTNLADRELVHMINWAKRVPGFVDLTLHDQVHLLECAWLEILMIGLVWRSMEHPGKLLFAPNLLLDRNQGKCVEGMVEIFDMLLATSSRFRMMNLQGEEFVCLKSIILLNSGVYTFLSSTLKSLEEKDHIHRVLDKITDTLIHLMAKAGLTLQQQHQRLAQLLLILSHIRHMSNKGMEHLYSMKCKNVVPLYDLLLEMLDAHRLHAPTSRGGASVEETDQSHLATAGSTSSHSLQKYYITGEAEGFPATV

N[C@H]1C(O)O[C@H](CO)[C@H](O)[C@@H]1O (stereo not given in full)
not listed: [17] | [18] | [19] | [20]
inactive: all other assays above

Cc1ccc(C(=O)C(C)CN2CCCCC2)cc1 (stereo not given)
not listed: [11] | [19] | [20]
inactive: all other assays above

CCCCOC(=O)c1ccccc1C(=O)OCC(CC)CCCC (stereo not given)
not listed: [11] | [18] | [19] | [20]
inactive: all other assays above

C=C(C)C(=O)OCCOc1ccccc1
active: [13] 27.3 µM
not listed: [7] | [14] | [15] | [18]
inactive: all other assays above

O=C(Cl)c1ccc([N+](=O)[O-])cc1
not listed: [18] | [19] | [20]
inactive: all other assays above

SC1CCCC1
not listed: [11] | [15] | [17] | [18]
inactive: all other assays above

COCCOCCOCCOCCOC
not listed: [18] | [19]
inactive: all other assays above

O=C(O)Cc1sc(-c2ccccc2)nc1-c1ccc(Cl)cc1
not listed: [7]
inactive: all other assays above

C=C(C)C(=O)OCCN(C)C
not listed: [7] | [11] | [18]
inactive: all other assays above

NCc1ccccc1
not listed: [11] | [12] | [15] | [18] | [19]
inactive: all other assays above

OCC1CC2CC1C1CCC(CO)C21 (stereo not given)
not listed: [10] | [11] | [18]
inactive: all other assays above

NCCCN(CCO)CCO
not listed: [17] | [18] | [20]
inactive: all other assays above

C[Si](C)O[Si](C)(C)O[Si](C)(C)O[Si](C)C
not listed: [11] | [17] | [18]
inactive: all other assays above

O=CNc1ccccc1
not listed: [11] | [12] | [15] | [17] | [18]
inactive: all other assays above

Cc1cc(O)ccc1N
inactive: [2] | [3] | [4] | [5] | [8] | [9] | [16]
active: [1] 34.9 µM | [6] 55.3 µM | [7] 43.9 µM | [11] 43.5 µM | [12] 15.4 µM | [14] 27.4 µM | [15] 48.8 µM

CCCCCCCCCCCCCCC1CO1 (stereo not given)
not listed: [11] | [18] | [19]
inactive: all other assays above

O=C=NC1CCC(CC2CCC(N=C=O)CC2)CC1 (stereo not given)
active: [1] 54.9 µM
not listed: [11] | [12] | [14] | [15] | [17] | [18] | [19]
inactive: all other assays above

O=C(O)Cc1cc(I)c(Oc2ccc(O)c(I)c2)c(I)c1
not listed: [8] | [11] | [12] | [20]
inactive: all other assays above

CCc1nn(C2CCCCC2)c2cc(C3(C#N)CCC(C(=O)O)CC3)ccc12 (stereo not given)
active: [14] 30.6 µM | [15] 27.3 µM
not listed: [7] | [11] | [18]
inactive: all other assays above

CC(C)(C)c1cc(CCC(=O)OCC(COC(=O)CCc2cc(C(C)(C)C)c(O)c(C(C)(C)C)c2)(COC(=O)CCc2cc(C(C)(C)C)c(O)c(C(C)(C)C)c2)COC(=O)CCc2cc(C(C)(C)C)c(O)c(C(C)(C)C)c2)cc(C(C)(C)C)c1O
not listed: [11] | [17] | [18]
inactive: all other assays above

O=C1Nc2cc(Cl)ccc2Oc2ccccc21
active: [11] 4.22 µM
not listed: [12] | [15] | [17] | [18]
inactive: all other assays above

CC(C)c1cccc(C(C)C)c1NC(=O)NS(=O)(=O)c1cc(C(C)(C)O)co1
not listed: [7] | [11] | [12] | [18]
inactive: all other assays above

Cc1cc(CC(=O)O)c(C)n1-c1ccc(Cl)cc1
not listed: [7] | [11] | [12] | [15] | [17]
inactive: all other assays above

C[C@H](CCC(=O)O)[C@H]1CC[C@H]2[C@@H]3[C@H](O)C[C@@H]4C[C@H](O)CC[C@]4(C)[C@H]3CC[C@]12C
not listed: [6] | [7] | [10] | [11] | [15]
inactive: all other assays above

CCN1CCC[C@H]1CNC(=O)c1c(OC)ccc(Br)c1OC
not listed: [5] | [7] | [11]
inactive: all other assays above

CN1CCC(OC(c2ccccc2)c2ccccc2)CC1
not listed: [5] | [10] | [11]
inactive: all other assays above

CC(C)=CCCC(C)CC=O (stereo not given)
not listed: [7] | [11] | [12] | [18]
inactive: all other assays above

COC(Cc1ccccc1)OC
not listed: [5] | [11] | [15] | [18] | [20]
inactive: all other assays above

CC(=O)OC/C=C/c1ccccc1
not listed: [7] | [11] | [12] | [15] | [17] | [18]
inactive: all other assays above

CC(C)NCC(O)COc1ccc(CC(N)=O)cc1 (stereo not given)
not listed: [7] | [11] | [18] | [20]
inactive: all other assays above

CC(CN)CCCN (stereo not given)
not listed: [5] | [11] | [18] | [20]
inactive: all other assays above
